We go through 15 molecules from PubChem BioAssay (NCATS).

A number with no mark means an inactive call. Inconclusive results are not listed. Calls of active or inactive are those of the source. Unless noted, calls follow the shape of the dose curve; as a rule, active = well fitted curve in either direction with a large enough effect (not every such curve was filed as active); inconclusive = small, poorly fitted or top-dose-only effect, or another doubt; inactive = flat fitted curve, though single readings scatter.

Experiment [1] addresses Lysosomal acid glucosylceramidase (Homo sapiens) (UniProt P04062). The experiment in a line: Glucocerebrosidase-p2 (AID 348; in the data active = potency below about 10 µM; also: potency is read from the fitted curve at half-maximal effect). Particulars: purified GBA, blue fluorogenic substrate, 40 min. In outline:
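Normal human glucocerebrosidase (0.2 nM) with blue fluorogenic substrate (80 uM final) in citrate/phosphate pH 5.9 with 10mM sodium taurocholate, 0.01% tween-20; 40 min RT, NaOH/glycine stop; fluorescence Ex 365/Em 440; AC50 from a titration from 0.6 nM upwards.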

Experiment [2] can be described thus: AP1 Signaling Pathway (AID 357).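 Also: ME-180 reporter cells stimulated with EGF at its EC50 level; % is scaled to controls: 0 for no effect and ±100 for the full control effect.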 The settings on record: ME-180 AP-1-bla reporter, EGF-induced, beta-lactamase ratio, 5 h; at 7.69 µM (top of the series) unless noted. A digest of the protocol:
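Beta-lactamase reporter under AP-1 response element, ME-180 background. Stimulus: EC50 EGF. Compound exposure 5 h, 37 °C. Detection: CCF4, 2.5 h RT, 460/530 nm. Values: AC50 from titration.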

Experiment [3] concerns the target Cytochrome P450 1A2 (Homo sapiens) (UniProt P05177). The experiment in a line: p450-cyp1a2 (AID 410; calls by dose curve; also: potency is read from the fitted curve at half-maximal effect;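 as to activity change, negative = inhibition: -100% = full effect of reference inhibitor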). Particulars: recombinant CYP1A2, luciferin-ME demethylation, luminescence; series mostly up to 11.4 µM. A digest of the protocol: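 Read-out is luminescence from luciferin produced by CYP1A2 demethylation of Luciferin-ME (100uM, at Km). Detection reagent stopped the 60 min NADPH-dependent reaction; signals were normalized to 57 uM furafylline.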

The nature of experiment [4]: Stat Signaling Pathway (AID 446).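 Also: ME-180 cervical cancer cells given 40 pM IL-6 alongside compound; SIE-controlled beta-lactamase reporter measured as 460/530 nm FRET emission ratio; % is scaled to controls: 0 for no effect and ±100 for the full control effect.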 The settings on record: ME-180 SIE beta-lactamase reporter, IL-6 stimulated, 5 h; at 7.69 µM (top of the series) unless noted. In outline: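 Overnight-plated ME-180 cells bearing a STAT Inducible Element beta-lactamase reporter; 5 h co-exposure to compound and 40 pM IL-6; values normalized to 300 pM IL-6 and 125 nM JAK inhibitor controls.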

The target in experiment [5] is Glucocorticoid receptor (Homo sapiens) (UniProt P04150). Put plainly: GR-GFP Redistribution (AID 450;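 active = compounds whose dose series gives a full or clear partial fitted curve of increased nuclear translocation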; also: potency is read from the fitted curve at half-maximal effect). Particulars: U2OS GR-GFP nuclear translocation, laser cytometry, 2 h.
Glucocorticoid receptor (Homo sapiens), sequence (P04150 whole entry, looked up, the tested form may be a part): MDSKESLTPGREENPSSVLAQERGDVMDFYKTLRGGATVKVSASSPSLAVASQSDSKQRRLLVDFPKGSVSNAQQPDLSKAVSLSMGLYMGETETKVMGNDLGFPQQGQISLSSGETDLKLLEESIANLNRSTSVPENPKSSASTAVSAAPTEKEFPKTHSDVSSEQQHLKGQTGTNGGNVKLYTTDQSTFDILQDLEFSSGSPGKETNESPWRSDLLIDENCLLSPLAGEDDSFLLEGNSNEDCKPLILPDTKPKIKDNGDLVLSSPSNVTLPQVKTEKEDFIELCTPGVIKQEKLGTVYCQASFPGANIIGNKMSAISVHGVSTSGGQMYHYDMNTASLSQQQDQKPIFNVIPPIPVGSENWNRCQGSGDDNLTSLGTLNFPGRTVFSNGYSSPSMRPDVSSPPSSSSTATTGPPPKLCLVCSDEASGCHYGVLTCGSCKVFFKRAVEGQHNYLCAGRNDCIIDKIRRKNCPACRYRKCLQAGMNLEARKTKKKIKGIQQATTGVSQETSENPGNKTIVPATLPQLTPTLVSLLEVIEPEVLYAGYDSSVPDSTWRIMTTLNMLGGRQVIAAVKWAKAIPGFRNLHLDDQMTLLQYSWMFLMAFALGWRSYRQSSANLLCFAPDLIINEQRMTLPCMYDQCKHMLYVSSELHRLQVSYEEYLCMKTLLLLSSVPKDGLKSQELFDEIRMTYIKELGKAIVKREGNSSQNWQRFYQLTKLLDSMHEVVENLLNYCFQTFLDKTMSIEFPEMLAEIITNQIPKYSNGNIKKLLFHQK
Experiment [6] shares this target. The experiment in a line: GR-EFC Redistribution (AID 451; calls by dose curve; also: potency is read from the fitted curve at half-maximal effect). The settings on record: CHO-K1 GR-EFC translocation, beta-gal luminescence, 2 h. A digest of the protocol: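 CHO-K1 cells stably expressing nuclear-localized β-gal enzyme acceptor and GR fused C-terminally to the enzyme donor fragment; ligand-driven nuclear translocation restores β-gal by complementation. Compounds titrated up to 46 uM final, 2 h at 37 °C; luminescence read.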

Experiment [7] concerns the target Mitogen-activated protein kinase 10 (Mus musculus) (UniProt Q61831). The experiment in a line: JNK3 AlphaScreen Assay (AID 530).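 Also: kinase came from lysate of stimulated human HepG2 cells; % is scaled to controls: 0 for no effect and ±100 for the full control effect.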 Particulars: JNK3 lysate, c-Jun phosphorylation; series mostly up to 11.4 µM. In outline: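 Biotinylated GST-cJun(1-79) served as substrate for JNK3 in HepG2 lysates stimulated with IL-1beta and TNF-alpha. ATP was 10 uM final, pH 7.6. Ser73 phosphorylation was quantified by AlphaScreen (680 nm excitation).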

In experiment [8] the target is 3',5'-cyclic-AMP phosphodiesterase 4B (Homo sapiens) (UniProt Q07343). The experiment in a line: qHTS Assay for Inhibitors of PDE-IV (AID 607; active = well fitted activation curve with a large enough effect in the main read-out, with a control signal flat, not every such curve was filed as active; also: % of control where 0% means no effect). The settings on record: HEK293 ACTOne CNG channel cells, membrane potential fluorescence; series mostly up to 22.9 µM. In outline:
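Live HEK293 cells with a modified cyclic nucleotide-gated (CNG) channel report intracellular cAMP via membrane-potential dye fluorescence (ex 535/em 590 nm). Endogenous PDE-IV was targeted. Compounds were tested at up to 22.9 uM final; RO 20-1724 100 uM served as control.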

For experiment [9], the target named is Cytochrome P450 2D6 (Homo sapiens) (UniProt P10635). Put plainly: qHTS Assay for Inhibitors and Substrates of Cytochrome P450 2D6 (AID 891; active = well fitted curve in the direction sought with a large enough effect; an effect the other way counts as inactive or inconclusive; also: nearly all actives have a fitted effect of over 60% in size; also: potency is read from the fitted curve at half-maximal effect;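 as to activity change, negative = inhibition: luciferin methyl ether substrate demethylated by CYP2D6 with NADPH regeneration; % is scaled to controls: 0 for no effect and ±100 for the full control effect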). The settings on record: recombinant CYP2D6, luciferin-ME EGE luminescence; series mostly up to 11.4 µM. A digest of the protocol: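 Luminescent read-out of luciferin formed by 5 nM human CYP2D6 demethylating 30 uM Luciferin-ME EGE (Km level) over 60 min at room temperature after NADPH regeneration addition. Data normalized to full inhibition by 1.43 uM quinidine.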
Cytochrome P450 2D6 (Homo sapiens), sequence (P10635 whole entry, looked up): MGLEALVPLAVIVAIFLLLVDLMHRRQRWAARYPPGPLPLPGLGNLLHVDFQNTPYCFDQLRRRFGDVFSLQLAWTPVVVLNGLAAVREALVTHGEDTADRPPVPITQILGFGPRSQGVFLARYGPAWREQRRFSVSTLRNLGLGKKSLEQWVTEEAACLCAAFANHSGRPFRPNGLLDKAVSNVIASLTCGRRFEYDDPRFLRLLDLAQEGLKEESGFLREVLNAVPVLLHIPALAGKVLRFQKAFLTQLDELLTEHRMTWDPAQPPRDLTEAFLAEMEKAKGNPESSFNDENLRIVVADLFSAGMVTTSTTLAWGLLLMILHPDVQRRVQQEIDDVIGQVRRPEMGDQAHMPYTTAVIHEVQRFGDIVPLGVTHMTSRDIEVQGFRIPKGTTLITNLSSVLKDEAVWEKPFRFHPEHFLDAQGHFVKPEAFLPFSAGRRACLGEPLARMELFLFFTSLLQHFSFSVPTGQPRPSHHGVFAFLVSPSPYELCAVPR

A short description of experiment [10]: qHTS Assay for Identification of Small Molecule Agonists for Hypoxia Response Element Signaling Pathway (AID 914; active = well fitted activation curve with a large enough effect in the signal ratio, with a control signal flat, not every such curve was filed as active; the % refers to the signal ratio; also: % of control where 0% means no effect). Particulars: ME-180 (cervical carcinoma) HRE-bla reporter, beta-lactamase ratio, CoCl2, 17 h; activation: active compounds read high. A digest of the protocol:
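Read-out: CCF4 FRET ratio of 460nm to 530nm emission (excitation 405nm) after 2.5 hours at room temperature, taken from HRE-bla ME-180 cells that had been exposed to compound and EC50 CoCl2 for 17 hours.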

Experiment [11] deals with Cytochrome P450 2C19 (Homo sapiens) (UniProt P33261). Put plainly: qHTS Assay for Inhibitors and Substrates of Cytochrome P450 2C19 (AID 899; active = well fitted curve in the direction sought with a large enough effect; an effect the other way counts as inactive or inconclusive; also: nearly all actives have a fitted effect of over 60% in size; also: potency is read from the fitted curve at half-maximal effect). The settings on record: recombinant CYP2C19, luciferin-H EGE luminescence; series mostly up to 11.4 µM. A digest of the protocol: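 In 50mM KPO4, the reaction held 5nM enzyme and KM-level (10uM) Luciferin-H EGE; it ran 60 min at 37C after NADPH regeneration and a 10 min compound preincubation. Luminescence values were scaled to 57uM ketoconazole as complete inhibition.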
Cytochrome P450 2C19 (Homo sapiens), sequence (P33261 whole entry, looked up): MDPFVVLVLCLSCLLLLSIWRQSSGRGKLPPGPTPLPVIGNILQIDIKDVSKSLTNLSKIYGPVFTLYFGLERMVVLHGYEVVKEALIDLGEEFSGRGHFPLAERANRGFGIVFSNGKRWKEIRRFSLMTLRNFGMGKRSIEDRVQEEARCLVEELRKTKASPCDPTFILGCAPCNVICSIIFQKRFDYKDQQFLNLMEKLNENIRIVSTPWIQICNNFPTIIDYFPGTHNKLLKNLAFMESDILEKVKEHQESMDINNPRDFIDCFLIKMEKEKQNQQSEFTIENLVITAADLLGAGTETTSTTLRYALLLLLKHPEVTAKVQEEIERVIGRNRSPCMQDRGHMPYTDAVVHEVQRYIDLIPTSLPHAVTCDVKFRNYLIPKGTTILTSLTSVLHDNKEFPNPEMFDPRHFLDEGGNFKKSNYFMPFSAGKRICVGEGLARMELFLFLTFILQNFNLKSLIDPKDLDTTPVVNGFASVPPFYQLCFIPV

Experiment [12] concerns the target Cytochrome P450 3A4 (Homo sapiens) (UniProt P08684). Put plainly: qHTS Assay for Activators of Cytochrome P450 3A4 (AID 885; active = well fitted curve in the direction sought with a large enough effect; an effect the other way counts as inactive or inconclusive; also: nearly all actives have a fitted effect of over 65% in size). Particulars: recombinant CYP3A4, Luciferin-PPXE luminescence, 60 min; series mostly up to 11.4 µM. In outline: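 Using 20nM recombinant human CYP3A4 in potassium phosphate (200mM), substrate Luciferin-PPXE at 25uM, luminescent luciferin detection followed a 60-min RT NADPH reaction; data scaled to 57 uM ketoconazole.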

The target in experiment [13] is Cytochrome P450 2C9 (Homo sapiens) (UniProt P11712). The experiment in a line: qHTS Assay for Inhibitors and Substrates of Cytochrome P450 2C9 (AID 883; active = well fitted curve in the direction sought with a large enough effect; an effect the other way counts as inactive or inconclusive; also: % is scaled to controls: 0 for no effect and ±100 for the full control effect; nearly all actives have a fitted effect of over 60% in size). Particulars: recombinant CYP2C9, luciferin-H luminescence, 60 min; series mostly up to 11.4 µM. A digest of the protocol:
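CYP2C9 deoxyluciferin hydroxylation, 37C, 60 min with NADPH regeneration; 10nM enzyme, 100uM Luciferin-H (KM). Glo detection reagent stopped reaction; luminescence normalized to sulphaphenazole (57uM) full inhibition.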

3',5'-cyclic-AMP phosphodiesterase 4B (Homo sapiens), sequence (Q07343 whole entry, looked up): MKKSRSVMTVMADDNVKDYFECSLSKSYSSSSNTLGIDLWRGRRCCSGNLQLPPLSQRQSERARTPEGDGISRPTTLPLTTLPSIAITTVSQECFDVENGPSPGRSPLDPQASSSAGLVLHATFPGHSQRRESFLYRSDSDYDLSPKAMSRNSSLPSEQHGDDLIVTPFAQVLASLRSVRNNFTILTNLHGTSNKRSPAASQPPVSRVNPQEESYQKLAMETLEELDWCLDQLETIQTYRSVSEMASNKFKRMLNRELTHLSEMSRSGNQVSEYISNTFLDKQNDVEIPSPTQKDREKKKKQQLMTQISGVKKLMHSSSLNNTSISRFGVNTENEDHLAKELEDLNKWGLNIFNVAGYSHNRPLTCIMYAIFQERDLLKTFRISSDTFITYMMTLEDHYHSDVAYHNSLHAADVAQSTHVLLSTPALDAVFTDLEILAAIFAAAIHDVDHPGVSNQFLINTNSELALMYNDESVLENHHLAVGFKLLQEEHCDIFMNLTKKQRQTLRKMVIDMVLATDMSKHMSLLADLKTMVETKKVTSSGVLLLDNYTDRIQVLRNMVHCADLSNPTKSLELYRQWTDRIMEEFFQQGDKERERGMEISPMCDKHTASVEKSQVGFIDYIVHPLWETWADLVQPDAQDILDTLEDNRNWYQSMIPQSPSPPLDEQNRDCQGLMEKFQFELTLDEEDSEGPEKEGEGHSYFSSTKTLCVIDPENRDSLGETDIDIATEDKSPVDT
Cytochrome P450 3A4 (Homo sapiens), sequence (P08684 whole entry, looked up): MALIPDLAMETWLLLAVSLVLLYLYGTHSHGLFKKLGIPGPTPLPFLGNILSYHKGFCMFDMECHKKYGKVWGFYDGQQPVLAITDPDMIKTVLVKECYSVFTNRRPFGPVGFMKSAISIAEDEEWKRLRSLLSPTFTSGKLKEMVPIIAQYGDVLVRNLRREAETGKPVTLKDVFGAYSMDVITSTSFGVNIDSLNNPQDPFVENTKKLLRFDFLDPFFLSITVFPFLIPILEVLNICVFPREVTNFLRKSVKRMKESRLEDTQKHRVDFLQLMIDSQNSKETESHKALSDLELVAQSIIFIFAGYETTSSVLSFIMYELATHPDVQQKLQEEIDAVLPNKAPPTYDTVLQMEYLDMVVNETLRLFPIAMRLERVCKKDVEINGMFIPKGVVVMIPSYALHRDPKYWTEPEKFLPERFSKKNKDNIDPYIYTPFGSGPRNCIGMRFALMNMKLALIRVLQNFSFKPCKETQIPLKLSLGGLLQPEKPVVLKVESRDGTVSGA
Lysosomal acid glucosylceramidase (Homo sapiens), sequence (P04062 whole entry, looked up): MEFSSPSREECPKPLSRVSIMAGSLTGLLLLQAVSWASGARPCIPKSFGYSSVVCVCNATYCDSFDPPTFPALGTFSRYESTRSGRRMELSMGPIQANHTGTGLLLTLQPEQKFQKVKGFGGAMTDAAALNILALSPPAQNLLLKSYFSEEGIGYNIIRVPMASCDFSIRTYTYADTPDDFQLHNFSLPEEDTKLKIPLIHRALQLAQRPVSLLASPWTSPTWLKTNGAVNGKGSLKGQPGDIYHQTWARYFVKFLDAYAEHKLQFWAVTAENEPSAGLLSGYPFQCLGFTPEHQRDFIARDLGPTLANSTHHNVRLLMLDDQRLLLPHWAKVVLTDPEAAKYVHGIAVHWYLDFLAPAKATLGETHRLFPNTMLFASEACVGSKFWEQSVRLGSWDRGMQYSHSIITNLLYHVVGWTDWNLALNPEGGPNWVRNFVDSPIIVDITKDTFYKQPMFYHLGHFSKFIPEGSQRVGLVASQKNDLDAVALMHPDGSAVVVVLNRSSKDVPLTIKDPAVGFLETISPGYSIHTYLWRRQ
Cytochrome P450 1A2 (Homo sapiens), sequence (P05177 whole entry, looked up): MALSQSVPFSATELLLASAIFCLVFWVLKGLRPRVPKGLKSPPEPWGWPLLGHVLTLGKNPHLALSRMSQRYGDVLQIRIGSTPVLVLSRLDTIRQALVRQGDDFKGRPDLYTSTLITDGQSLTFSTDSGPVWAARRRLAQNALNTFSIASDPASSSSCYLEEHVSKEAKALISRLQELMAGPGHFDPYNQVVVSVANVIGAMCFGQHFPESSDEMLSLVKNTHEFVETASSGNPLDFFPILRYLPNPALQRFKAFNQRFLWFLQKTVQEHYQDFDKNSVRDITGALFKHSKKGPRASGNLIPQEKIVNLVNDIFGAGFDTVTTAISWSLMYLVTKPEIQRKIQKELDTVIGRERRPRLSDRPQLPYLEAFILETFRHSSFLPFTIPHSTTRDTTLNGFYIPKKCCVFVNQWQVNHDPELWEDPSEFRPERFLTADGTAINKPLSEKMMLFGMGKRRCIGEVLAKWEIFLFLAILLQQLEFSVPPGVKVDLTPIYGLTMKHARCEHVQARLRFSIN
Cytochrome P450 2C9 (Homo sapiens), sequence (P11712 whole entry, looked up): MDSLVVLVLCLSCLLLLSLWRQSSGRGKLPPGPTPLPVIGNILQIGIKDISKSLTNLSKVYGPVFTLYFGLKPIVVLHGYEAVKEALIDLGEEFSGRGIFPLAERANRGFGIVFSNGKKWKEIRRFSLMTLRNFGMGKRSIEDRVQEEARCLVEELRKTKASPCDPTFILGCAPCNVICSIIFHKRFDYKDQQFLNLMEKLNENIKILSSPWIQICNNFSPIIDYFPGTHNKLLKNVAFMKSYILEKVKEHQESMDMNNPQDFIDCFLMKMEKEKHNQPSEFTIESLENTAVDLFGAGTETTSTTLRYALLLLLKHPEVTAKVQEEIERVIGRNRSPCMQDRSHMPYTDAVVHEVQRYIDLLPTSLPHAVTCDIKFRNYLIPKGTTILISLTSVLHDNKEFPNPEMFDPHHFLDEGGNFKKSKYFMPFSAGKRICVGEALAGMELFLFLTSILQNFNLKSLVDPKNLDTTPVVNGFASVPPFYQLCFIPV

For `OCCN(CO)CO`, the Potency in experiment [1] is > 11.4 µM; in experiment [5], > 46 µM; in experiment [6] it was > 9.22 µM. Moreover, the activity change, negative = inhibition in experiment [2] is 6.19%. Further, the Potency entry in experiment [3], in [7], in experiment [8] and in [9] was “inactive” in each case. Further, the activity, negative = inhibition in [4] is 7.15%.

Consider `C[C@@]12CC[C@H]3[C@H](CC=C4C[C@@H](O)CC[C@@]43C)[C@@H]1CC[C@@H]2N(CCO)CCO`, for which the figures for the Potency in experiment [1], in experiment [5] and in experiment [6] were > 11.4 µM, > 46 µM and > 9.22 µM, respectively. Besides, the activity change, negative = inhibition in experiment [2] is -4.05%. The Potency entry in [3], in experiment [7] and in experiment [8] was “inactive” each time. Further, in experiment [4], the activity, negative = inhibition was 18.7%. For the same molecule, the activation in [10] was 9.1%.

In the case of `Clc1nc(NCCc2ccccc2)c2ncn(-c3ccccc3)c2n1`, the Potency in [1] is > 11.4 µM; in experiment [3], 0.501 µM (active); in experiment [5] it was > 46 µM; in [6], > 9.22 µM; in experiment [11], 0.501 µM (active). The activity change, negative = inhibition in [2] is -9.15%. Also, the activity, negative = inhibition in [4] is -22.9%. Moreover, the Potency entry in experiment [7] and in experiment [8] was “inactive” in each case.

For `Clc1ccc(Cl)c(SCCCN2CCNCC2)c1`, the Potency in [1] is > 11.4 µM; in [3], 0.501 µM (active); in [5], > 46 µM; in experiment [6], > 9.22 µM; in [9] it was 2.51 µM (active). The activity change, negative = inhibition in experiment [2] is 3.23%. Moreover, in experiment [4], the activity, negative = inhibition was -0.882%. Moreover, the Potency entry in [7] and in experiment [8] was “inactive” in each case.

Consider `O=C(O)/C(=C\c1ccncc1)c1cccc2ccccc12`, for which the Potency in experiment [1] was > 11.4 µM; in experiment [3] it was 3.98 µM (active); in [5], > 46 µM; in experiment [6], > 9.22 µM; in experiment [11] it was 2.51 µM (active). Besides, the activity change, negative = inhibition in experiment [2] is -1.57%. In addition, the activity, negative = inhibition in experiment [4] was 7.21%. In addition, the Potency result in experiment [7] and in experiment [8] was “inactive” throughout.

For `Clc1ccc(Cl)c(Nc2ccnc(SCc3ccccc3)n2)c1`, the Potency in experiment [1] was > 11.4 µM; in experiment [3] it was 0.501 µM (active); in experiment [5] it was > 46 µM; in [6], > 9.22 µM; in experiment [11], 5.01 µM (active). Besides, the activity change, negative = inhibition in experiment [2] was 1.81%. For the same molecule, the activity, negative = inhibition in [4] is 0.24%. Also, the Potency result in experiment [7], in experiment [8] and in experiment [12] was “inactive” in each case. Moreover, the activation in [10] is -13.8%.

`CC1(C)N=C(N)N=C(N)N1CCCCc1ccccc1`: the Potency is > 11.4 µM in experiment [1], > 46 µM in [5], > 9.22 µM in experiment [6] and 3.16 µM (active) in [9]. Also, the activity change, negative = inhibition is 7.1% in [2] and -4.3% [at 2.29 µM] in [3]. Besides, the activity, negative = inhibition in experiment [4] was 0.495%. Moreover, the Potency result in experiment [7] and in experiment [8] was “inactive” in each case.

Take `O=[N+]([O-])c1ccc(C2=Nn3c(nnc3-c3ccc(Cl)cc3)SC2)o1`: the Potency in experiment [1] is > 11.4 µM; in experiment [3] it was 0.158 µM (active); in [5], > 46 µM; in experiment [6], > 9.22 µM; in experiment [11], 2.51 µM (active). Also, in experiment [2], the activity change, negative = inhibition is 22.7%. The activity, negative = inhibition in [4] was -6.24%. In addition, the Potency result in experiment [7] and in experiment [8] was “inactive” throughout.

As for `Nc1cccc2nsnc12`, the Potency in [1] is > 11.4 µM; in experiment [5], > 46 µM; in experiment [6], > 9.22 µM. The activity change, negative = inhibition in experiment [2] was 20.1%; in experiment [3] it was -15.3% [at 2.29 µM]. Also, the activity, negative = inhibition in [4] was 2.62%. The Potency entry in experiment [8], in experiment [13], in experiment [9] and in experiment [11] was “inactive” each time.

In the case of `Cc1nc2cnc(Oc3ccccc3)nc2n(CCc2ccccc2)c1=O`, the Potency in [1] was > 11.4 µM; in [3] it was 3.16 µM (active); in experiment [5] it was > 9.22 µM; in experiment [6], > 46 µM. For the same molecule, in experiment [2], the activity change, negative = inhibition was 17.9%. In addition, the activity, negative = inhibition in experiment [4] is -2.9%. Besides, the Potency result in experiment [7] and in [12] was “inactive” in each case.

On to `CC1(C)N=C(N)N=C(N)N1c1cccc(CSc2ccccc2)c1`, for which the Potency is > 11.4 µM in experiment [1], > 46 µM in [5], > 9.22 µM in experiment [6] and 0.251 µM (active) in experiment [9]. Moreover, the activity change, negative = inhibition is -4.06% in experiment [2] and -17.2% [at 2.29 µM] in experiment [3]. Also, the activity, negative = inhibition in experiment [4] was 2.13%. The Potency entry in experiment [7] and in experiment [8] was “inactive” in each case.

For `C[C@H](NC(=O)c1ccc(Cl)c(Cl)c1)c1ccc(-c2ccccc2)cc1`, the Potency is > 11.4 µM in experiment [1]; 0.631 µM (active) in experiment [3]; > 46 µM in [5]; > 9.22 µM in experiment [6]; 1.26 µM (active) in experiment [11]. In addition, the activity change, negative = inhibition in experiment [2] was -14.7%. Further, the activity, negative = inhibition in experiment [4] is -12.5%. Besides, the Potency result in experiment [7] and in [8] was “inactive” throughout.

Consider `Cc1ccc(S(=O)(=O)O[C@H]2C[C@@H](C(C)(C)C)CC[C@@H]2c2ccccc2)cc1`, for which the Potency is > 11.4 µM in experiment [1], > 46 µM in experiment [5], > 9.22 µM in experiment [6] and 3.16 µM (active) in experiment [11]. Moreover, the activity change, negative = inhibition is 7.67% in experiment [2] and -22.8% [at 2.29 µM] in experiment [3]. Moreover, the activity, negative = inhibition in experiment [4] is 4.83%. The Potency entry in experiment [7], in experiment [8] and in experiment [12] was “inactive” throughout.

As to `O=[N+]([O-])c1ccc(CSCc2ccc(Cl)cc2)cc1`, the Potency is > 11.4 µM in experiment [1]; 3.98 µM (active) in [3]; > 46 µM in [5]; > 9.22 µM in experiment [6]; 0.398 µM (active) in [11]. Moreover, the activity change, negative = inhibition in experiment [2] is -19.3%. The activity, negative = inhibition in experiment [4] is 11.6%. For the same molecule, the Potency result in experiment [7] and in experiment [8] was “inactive” in each case.

Take `N/N=C1/c2ccccc2N[C@H]1OC(=O)Nc1ccccc1`: the Potency in experiment [1] is > 11.4 µM; in [3], 0.501 µM (active); in experiment [5], > 46 µM; in experiment [6], > 9.22 µM; in experiment [9], 3.16 µM (active). Also, the activity change, negative = inhibition in experiment [2] is -4.61%. The activity, negative = inhibition in [4] was -9.98%. In addition, the Potency result in [7] and in experiment [8] was “inactive” throughout.
